# Laboratory results published in PubChem BioAssay AID588522 (NMMLSC, 2011).
# The whole screen tested about 1,700 compounds, of which about 20 (1%) were called active.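 Rule for the calls: active = inhibition above the screen-wide mean plus twice its standard deviation (cut at about 32% in these data); inactive = the rest.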 What follows is part of a selection rich in actives, with near analogues and random picks from the rest.
# System: Candida albicans drug resistance protein 1 (Cdr1) expressed in S. cerevisiae
# Test: inhibitors of Candida albicans Cdr1 efflux pump, confirmation, S. cerevisiae AD/CaCDR1, flow cytometry, cherry pick 1, singleplex (AID 588522)
# Settings: S. cerevisiae AD/CaCDR1, Nile Red efflux, at 10 µM, hits give high values
row,Compound,inhibition
1,COc1cccc(NC(=O)CN(C)C(=O)/C=C/c2cc(OC)ccc2OC)c1,-0.15% (inactive)
2,O=C(NCc1ccccc1)C(=O)NCC1OCCN1S(=O)(=O)c1ccc(Br)cc1 (stereo unspecified),-0.27% (inactive)
3,Cc1cc(C)cc(NC(=O)C(OC(=O)c2ccc(O)cc2)c2ccccc2)c1 (stereo unspecified),-0.12% (inactive)
4,Cc1nn(C)cc1N1C(=O)c2cccc3c(N)ccc(c23)C1=O,-0.53% (inactive)
5,O=C(CN1C(=O)C2C3CCC(C3)C2C1=O)Oc1ccc2ccccc2c1 (stereo unspecified),-0.01% (inactive)
6,COc1ccc(S(=O)(=O)N2CCOC2CNC(=O)C(=O)NCc2ccc(F)cc2)cc1 (stereo unspecified),0.04% (inactive)
7,COc1ccc(-c2sc3ccccc3c2-c2ccc(OCCN3CCOCC3)cc2)cc1,-0.26% (inactive)
8,CCOc1ccc(C2/C(=C(/O)c3ccc4c(c3)CC(C)O4)C(=O)C(=O)N2CCCn2ccnc2)cc1 (stereo unspecified),0.05% (inactive)
9,C/C(N)=C(/C#N)C(=O)COC(=O)c1cc(-c2cccc(Br)c2)nc2ccccc12,0.12% (inactive)
10,Cc1nc2c(C(=O)NCc3ccc4c(c3)OCO4)c[nH]n2c(=O)c1Cc1ccccc1F,-0.08% (inactive)
11,Cc1oc2cc3oc(=O)ccc3cc2c1C,-0.1% (inactive)
12,O=C1NC(=O)C2C1C(c1ccc([N+](=O)[O-])cc1)=NN2Cc1ccccc1 (stereo unspecified),0.24% (inactive)
13,C=CCC[C@@H](Cc1ccc(F)cc1)C(=O)OC[C@H](Cc1c[nH]c2ccccc12)NC(=O)[C@@H](CC=C)CC(=O)N(CCO)Cc1ccccc1,0.17% (inactive)
14,COc1ccc(C(=O)NC2CCCc3c2cnn3-c2cccc(C)c2C)c(OC)n1 (stereo unspecified),-0.29% (inactive)
15,CCNC(=O)c1c(O)c2cccc3c2n(c1=O)CC3,-0.08% (inactive)
16,O=C(CSc1nnc(-c2cccnc2)n1Cc1ccco1)c1ccc(Cl)c(Cl)c1,-0.04% (inactive)
17,CCCc1nnc(SCC(=O)Nc2ccc(C(=O)OCC)cc2)o1,0.53% (inactive)
18,CCOC(=O)c1c(NC(=S)NC(=O)c2ccco2)sc2c1CCCC2,-0.31% (inactive)
19,Cc1ccc(N=C2NC(=O)/C(=C/C=C/c3ccco3)S2)cc1C,0.36% (inactive)
20,C[n+]1ccc(/C=C/c2c[nH]c3ccccc23)cc1,3.85% (inactive)
21,COc1ccc(C(=O)C2CCCN(Cc3cccn3-c3ccccn3)C2)c(C)c1 (stereo unspecified),0.01% (inactive)
22,COc1ccccc1NC(=O)C1CCCN1S(=O)(=O)c1ccc(Cl)cc1 (stereo unspecified),-0.03% (inactive)
23,O=C(Nc1ccc(NC(=O)c2cccs2)cc1)c1ccc2ccccc2c1,0.04% (inactive)
24,O=C(CCCCCn1c(=O)[nH]c2ccccc2c1=O)NCCc1c[nH]c2ccccc12,-0.02% (inactive)
25,COc1ccc2[nH]c3c(C)c4cc[n+](C)cc4c(C)c3c2c1,0.08% (inactive)
26,CCOc1ccc(/C=C2\SC(=S)N(NC(=O)c3ccncc3)C2=O)cc1OC,-0.06% (inactive)

row,Compound,inhibition
1,CC(/C=N/NC(=O)c1cc(-c2ccc3ccccc3c2)n[nH]1)=C\c1ccco1,-0.15% (inactive)
2,Cc1cc(/C=N/NC(=O)CC2(C)OCCO2)c(C)n1-c1ccc(Cl)c(Cl)c1,0.13% (inactive)
3,Cc1ccc2c(c1)NC(=O)[C@@]1(C)[C@@H](c3ccccc3)[C@H]3COc4ccc(Cl)cc4[C@@H]3N1C2=O,0.07% (inactive)
4,CCNc1c(NS(=O)(=O)c2ccc(C3CCCCC3)cc2)c(=O)oc2ccccc12,-0.2% (inactive)
5,COc1ccccc1CSc1ncc(-c2ccc([N+](=O)[O-])cc2)[nH]1,-0.02% (inactive)
6,NNC(=O)COc1ccc(C2SCCS2)cc1,-0.06% (inactive)
7,COc1ccc(NC(=S)N2CCc3cc(OC)c(OC)cc3C2)cc1,0.16% (inactive)
8,COc1ccc2sc(-c3ccccc3OC)c(-c3ccc(OCCN4CCCC4)cc3)c2c1,4.57% (inactive)
9,COc1ccc(C(=O)NC2CC(C)(C)Cc3c2cnn3-c2ccccc2)c(OC)c1 (stereo unspecified),-0.08% (inactive)
10,COc1ccccc1/C=C/C=N/n1c(-c2ccc(Cl)cc2Cl)n[nH]c1=S,0.09% (inactive)
11,CCCCN1C(=O)/C(=C/C=C2/C=Cc3ccccc3N2CC)SC1=S,-0.08% (inactive)
12,O=C(Cn1c(COc2ccccc2)nc2ccccc21)Nc1cc(Cl)c(Cl)cc1Cl,0.09% (inactive)
13,O=S(=O)(c1ccccc1)N1CCc2ccccc21,0.54% (inactive)
14,CCn1c(/C=C/c2ccc([N+](=O)[O-])o2)nc2ccccc2c1=O,0.83% (inactive)
15,CCCCCCCCCCCCCCCC(=O)OC/C=C(C)/C=C/C=C(C)/C=C/C1=C(C)CCCC1(C)C,0.11% (inactive)
16,CSCCC(NC(=O)COc1ccccc1)C(=O)OCCOc1ccc(Br)cc1 (stereo unspecified),-0.03% (inactive)
17,Cc1ccc(/C=C(\C#N)C(=O)Nc2cccc3ncccc23)o1,-0.54% (inactive)
18,Cc1cccc(NC(=O)COc2ccccc2C)n1,-0.06% (inactive)
19,COc1ccc(C(=O)NC(=S)Nc2ccc(N3CCCC3)cc2)cc1OC,-0.15% (inactive)
20,CC[n+]1cc(C)ccc1/C=C/c1ccc(N(C)C)cc1,4.74% (inactive)
21,CC(C)C(=O)N1CCC2(CC1)Oc1ccc(F)cc1C(=O)C21CC(c2ccccc2)=NO1 (stereo unspecified),0.01% (inactive)
22,CN1CCN(S(=O)(=O)c2ccc(NC(=S)NC(=O)C3CC3)cc2)CC1,-0.08% (inactive)
23,Cc1cc(C(=O)Nc2ccc(C)c(S(=O)(=O)N3CCOCC3)c2)c2ccccc2n1,-0.08% (inactive)
24,Cc1nn(C)cc1C(=O)Nc1ccccc1Br,-0.09% (inactive)
25,CN=C(c1ccccc1)c1c(C)cccc1C,0.01% (inactive)
26,Cc1csc(NC(=O)c2ccc(-c3ccc(Cl)cc3Cl)o2)n1,0.16% (inactive)

row,Compound,inhibition
1,Cc1c(CCOC(=O)CC23CC4CC(CC(C)(C4)C2)C3)sc[n+]1Cc1ccc([N+](=O)[O-])cc1,0.01% (inactive)
2,CCOc1ccc2nc(Cl)c(C3CC(c4ccccc4)=NN3C(=O)c3cccs3)cc2c1 (stereo unspecified),0.11% (inactive)
3,Cc1ccc(Cn2c(C)nc3c(c2=O)c2nc4ccccc4nc2n3Cc2ccco2)cc1,0.09% (inactive)
4,O=C(CNC(=O)c1ccc(-c2ccccc2)cc1)OCc1ccc(Cl)cc1,0.15% (inactive)
5,CC12CCC(C(=O)N(c3cccc(Cl)c3)C1=O)C2(C)C (stereo unspecified),0.11% (inactive)
6,Cc1ccc(OCc2cc(C(=O)N(C)CCc3ccccc3)no2)cc1C,-0.15% (inactive)
7,CSCCC(NS(=O)(=O)c1ccc(C)cc1)C(=O)N1CCCC1 (stereo unspecified),-0.1% (inactive)
8,CCCCCC(=O)Nc1ccc(C(=O)N/N=C/c2ccc([N+](=O)[O-])cc2)cc1,0.01% (inactive)
9,CCc1ccc(NC(=O)Cn2ncn3c(cc4ccccc43)c2=O)cc1,-0.23% (inactive)
10,CC(/C=C/c1ccccc1)=N\NC(=O)C1CC1(C)c1ccccc1 (stereo unspecified),-0.03% (inactive)
11,CN(C)S(=O)(=O)c1cc(C(=O)Nc2ccn(C)n2)c(Cl)cc1Cl,-0.51% (inactive)
12,CCOC(=O)CNC(=O)CSc1nnnn1-c1cc(C)ccc1C,-0.03% (inactive)
13,COc1cccc(-c2sc3ccc(OC)cc3c2-c2ccc(OCCN3CCCCC3)cc2)c1,45.4% (active)
14,O=C(Cc1ccc(Br)cc1)N1CCN(c2ccccn2)CC1,-0.06% (inactive)
15,O=C(/C=C/c1c(Cl)cccc1Cl)NCc1ccccc1,-0.01% (inactive)
16,CCCCOc1ccc(C(=O)NCC(=O)OCC(=O)c2c(N)n(C)c(=O)n(C)c2=O)cc1,106% (active)
17,CCOc1ccccc1/C=c1\sc2nc(-c3ccco3)nn2c1=O,0.21% (inactive)
18,Cc1ccc2[nH]c3c(=O)n(CC(=O)NCCc4ccc(Cl)cc4)ncc3c2c1,0.27% (inactive)
19,Cc1ccc(Cn2nnc3c(=O)[nH]c(C4CCN(S(=O)(=O)/C=C/c5ccccc5)CC4)nc32)cc1,-0.06% (inactive)
20,COc1ccc(/C=C(\C#N)c2c[nH]c3ccccc23)cc1,-0.2% (inactive)
21,CCCc1nc(N2CCN(C)CC2)c2sc(=S)n(-c3ccccc3)c2n1,0.07% (inactive)
22,O=C(OCc1ccc(-c2ccccc2)cc1)c1cccc(O)c1,0.08% (inactive)
23,O=C(Cc1ccccc1)NCC1OCCc2ccccc21 (stereo unspecified),-0.03% (inactive)
24,CC1CCc2c(sc(NC(=O)c3ccc(Cn4cc(Br)cn4)o3)c2C(N)=O)C1 (stereo unspecified),-0.03% (inactive)
